Laboratory results reported in PubChem BioAssay (Tox21).
Results filed as inconclusive are left out. Active and inactive are the calls of the source. Calls follow the shape of the dose curve; as a rule, active = well fitted activation curve with a large enough effect in the signal ratio in the repeat runs (not every such curve was filed as active); inconclusive = weak or mixed curves, or effect the other way; inactive = flat fitted curve, though single readings scatter; the % refers to the signal ratio.

assay: qHTS assay to identify small molecule agonists of the endoplasmic reticulum stress response signaling pathway (AID 1159516); conditions: ESRE-bla HeLa, ER stress beta-lactamase reporter, 5 h; series mostly up to 61 µM
Summary of the method: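 Fluorescence at 460 and 530 nm (405 nm excitation) reports beta-lactamase from an ER stress response element in HeLa cells treated 5 hr at 37 C.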

Structure (SMILES) | outcome
O=C(CCCl)NCc1ccccc1 | inactive
O=C(O[C@@H](C(=O)O)[C@@H](OC(=O)c1ccccc1)C(=O)O)c1ccccc1 | inactive
Nc1cccc(S(=O)(=O)O)c1 | inactive
CCOC(=O)c1ccccc1O | inactive
CCCOCCC | inactive
CC1(C)S[C@@H]2[C@H](NC(=O)C(C(=O)O)c3ccccc3)C(=O)N2[C@H]1C(=O)O (stereo partly drawn) | inactive
Cc1cc(NS(=O)(=O)c2ccc(N)cc2)nc(C)n1 | inactive
Cc1ccc(C)c(N)c1 | inactive
Cc1cc(S(=O)(=O)O)c(N)cc1Cl | inactive
Cc1nnc(SCC2=C(C(=O)O)N3C(=O)[C@@H](NC(=O)Cn4cnnn4)[C@H]3SC2)s1 | inactive
CC(C)(C)C1CCCCC1=O (stereo not drawn) | inactive
CCCC(CCC)(C(=O)OCC)C(=O)OCC | inactive
CC(CNC1CCCCC1)OC(=O)c1ccccc1 (stereo not drawn) | inactive
CCOc1ccc(OCC)c(Cl)c1 | inactive
O=C(O)[C@@H]1CSCN1 | inactive
CC1=C(O)C(=O)OC1C (stereo not drawn) | inactive
Cc1ncc(CO)c(CN)c1O | inactive
O=S(=O)(O)C(F)(F)F | inactive
CN1CCN(c2c(F)cc3c(=O)c(C(=O)O)cn(CCF)c3c2F)CC1 | inactive

Structure (SMILES) | outcome
O=C(O)c1cccc(Cl)c1Cl | inactive
Cc1ccc([N+](=O)[O-])cc1Cl | inactive
NCCCN1CCN(CCCN)CC1 | inactive
FC(F)(F)c1ccccc1 | inactive
COC(=O)N[C@H](C(=O)N[C@@H](Cc1ccccc1)[C@@H](O)CN(Cc1ccc(-c2ccccn2)cc1)NC(=O)[C@@H](NC(=O)OC)C(C)(C)C)C(C)(C)C | inactive
OCCN1CCN(CCO)CC1 | inactive
CCCCN1C[C@H](O)[C@@H](O)[C@H](O)[C@H]1CO | inactive
O=CCCc1ccccc1 | inactive
CCN[C@H]1CN(CCCOC)S(=O)(=O)c2sc(S(N)(=O)=O)cc21 | inactive
C=Cc1ccccc1 | inactive
COc1cc(Cl)ccc1Cl | inactive
Cc1ccsc1C(=CCCN1CCC[C@@H](C(=O)O)C1)c1sccc1C | inactive
N#CSCC(=O)O | inactive
CC1(C)C(=O)N(Cl)C(=O)N1Br | inactive
CC(C)Nc1nc(N)nc(Cl)n1 | inactive
CC(C)S | inactive
COc1cc(C)ccc1C(C)C | inactive
CCC1(C)NC(=O)NC1=O (stereo not drawn) | inactive
C=C(C)C(=O)OCCOP(=O)(O)O | inactive
